Source: PubChem BioAssay
Six1-Eya2 blk: inhibitors of human Six1/Eya2 interaction | AlphaScreen GST-Six1/His-Eya2 binding, biochemical; hits give low values | actives 0.56% (n = 360,000) | Q15475+O00167 | activity change, % (concentration not given with the values) | AID 651725; in the data active = activity change below about -65%; inconclusive = mostly about -30% to -63%
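AlphaScreen with GST-Six1 and His-Eya2 (5X mix: 250 nM and 500 nM), glutathione donor and nickel acceptor beads; buffer 50 mM Tris pH 8.0, 300 mM NaCl, 1 mM TCEP; 1 h at 37 C in the dark.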
TrxR1 inh: rat TrxR1 inhibition; recombinant rTrxR1, NADPH fluorescence consumption, selenite substrate; AID 588453; actives 1% (n = 390,000); Potency, µM (doses to about 114 µM), for inactives: at the top dose activity change, negative = inhibition, actives largely listed as inhibitors; O89049; note: potency is the fitted concentration of half-maximal effect; nearly all actives have a fitted effect of over 65% in size
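Rat TrxR1 (90 nM in the dispensed reagent) was pre-reduced with 400 uM NADPH for 5 min at room temperature, then incubated with compound for 15 min. After 400 uM selenite was added, NADPH fluorescence (Ex 340/Em 450 nm) was followed for 8 min.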
Eya2 phos inh: Eya2 (human) phosphatase inhibition. AID 488837. O00167. recombinant Eya2, OMFP fluorescence dephosphorylation (OMFP is methylfluorescein phosphate). actives 0.006% (n = 330,000). Potency, µM (highest dose often 76.9 µM), without a hit: at the top dose activity, negative = inhibition, hits mostly inhibitors; note: potency is the fitted concentration of half-maximal effect
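Eya2 (0.2 uM) preincubated 10 min at ambient with compound, then OMFP substrate added at 50 uM; 10 min reaction in 50 mM HEPES pH 7.5, 50 mM NaCl, 5 uM MgCl2, 0.05% BSA, 1 mM DTT. Fluorescence read at Ex 485/Em 525 nm.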
TrxR1 substrate: is turned over as a substrate by rat TrxR1 | O89049 | purified TrxR1 substrate turnover, NADPH consumption readout | Potency, µM (top dose mostly 114 µM), without a hit: at the highest dose activity change, negative = substrate turnover | actives 0.01% (n = 390,000) | AID 588456; note: potency is the fitted concentration of half-maximal effect; nearly all actives have a fitted effect of over 50% in size
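Rat TrxR1, dispensed at 90 nM, was prereduced with 400 uM NADPH (final) for 5 min at ~22 deg C, then incubated with compound 15 min before 400 uM selenite. A first-read NADPH fluorescence drop versus no-compound background flagged substrates.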
GALK inhibitor: inhibitors of human galactokinase. Purified GALK, Kinase-Glo residual ATP luminescence. Potency, µM (doses to about 57.5 µM), for inactives: at the highest dose activity change, negative = inhibition, most hits filed as inhibitors. actives 0.007% (n = 270,000); note: potency is the fitted concentration of half-maximal effect
Target sequence (P51570 whole entry, looked up): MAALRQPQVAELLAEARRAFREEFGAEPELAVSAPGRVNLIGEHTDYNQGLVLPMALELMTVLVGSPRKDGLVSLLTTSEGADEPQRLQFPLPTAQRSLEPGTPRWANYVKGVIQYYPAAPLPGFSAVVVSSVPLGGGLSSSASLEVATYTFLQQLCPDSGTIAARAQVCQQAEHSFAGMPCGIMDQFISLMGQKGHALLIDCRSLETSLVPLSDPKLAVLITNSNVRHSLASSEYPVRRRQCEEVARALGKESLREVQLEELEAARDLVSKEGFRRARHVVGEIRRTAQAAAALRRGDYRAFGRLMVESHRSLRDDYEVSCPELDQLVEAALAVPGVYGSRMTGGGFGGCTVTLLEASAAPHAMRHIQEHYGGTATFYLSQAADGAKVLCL
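GALK at 5 nM final was combined with compound, 35 uM ATP and 100 uM galactose in HEPES pH8.0 with MgCl2 and DTT. The reaction ran one hour at room temperature before luminescent ATP detection.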
CtBP-E1A inh: inhibitors of CtBP/E1A interaction | AID 651724 | AlphaScreen GST-E1A/His-CtBP binding, 1536-well; hits give low values | actives 0.49% (n = 340,000) | activity change, % (concentration not given with the values); in the data active = activity change below about -65%; inconclusive = mostly about -30% to -63%
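Steps: dispense buffer (Tris pH 8.0, NaCl 300 mM, TCEP 1 mM, BSA, Tween 20); add 5X protein mix (GST-E1A, His-CtBP, 125 nM each); pin 23 nL compound; 2 h at 37 °C, dark; add 5X beads (50 ug/mL); 1 h; read.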
* marks the source's active call; other numbers are inactive results; ! = a repeat was not active; [ ] = dose if it differs, or a comment. Rows were chosen to be rich in hits. Some 1.5% of all compounds tested hit in one or more screens of this group. Unless noted, calls come from the whole dose curve; as a rule, active = well fitted curve in the direction sought with a large enough effect; inconclusive = small, poorly fitted or top-dose-only effect, or another doubt; inactive = no such curve, though single readings can be large; an effect the other way counts as inactive or inconclusive. % is set by controls: 0 for no effect and ±100 for the full control effect.

What do the screens show for `CCN1C(=O)NC(=O)/C(=C\c2cn(CC(=O)O)c3ccccc23)C1=O`?
Eya2 phos inh: 5.8%; GALK inhibitor: 3.2%

What do the screens show for `COc1ccc(CCNC2CCCCC2)cc1`?
Six1-Eya2 blk: 8.9; TrxR1 inh: 17.3%; Eya2 phos inh: 17.0%; TrxR1 substrate: 6.5%; GALK inhibitor: -0.9%; CtBP-E1A inh: 8.5

How did NC(=O)C1=CN(C2OC(COP(=O)(O)OP(=O)(O)OC[C@H]3O[C@@H](n4cnc5c(N)ncnc54)[C@H](OP(=O)(O)O)[C@H]3O)C(O)C2O)C=CC1 (some centres undefined) do in these assays?
TrxR1 inh: 3.4%[57.1 µM]

How did Nc1ccc2ccc3cccc[n+]3c2c1 do in these assays?
Six1-Eya2 blk: -29.1; TrxR1 inh: 70.8µM*; Eya2 phos inh: inconclusive; TrxR1 substrate: -17.0%; GALK inhibitor: -6.0%; CtBP-E1A inh: -26.4

How did CC1=NN(c2ccccc2)C(=O)/C1=C/c1c(O)[nH]c(=S)[nH]c1=O do in these assays?
Six1-Eya2 blk: -1.7; TrxR1 inh: 17.8µM*; Eya2 phos inh: 4.3%; TrxR1 substrate: inconclusive; GALK inhibitor: -4.4%; CtBP-E1A inh: 2.1

How did COc1ccc(C[C@H]2NC[C@H](O)[C@H]2OC(C)=O)cc1 do in these assays?
Six1-Eya2 blk: 3.1; TrxR1 inh: 39.8µM*; TrxR1 substrate: 5.5%; CtBP-E1A inh: 3.2

Results for CNC(CC(C)C)C(=O)NC1C(=O)NC(CC(N)=O)C(=O)NC2C(=O)NC3C(=O)NC(C(=O)NC(C(=O)O)c4cc(O)cc(O)c4-c4cc3ccc4O)C(O)c3ccc(c(Cl)c3)Oc3cc2cc(c3OC2OC(CO)C(O)C(O)C2OC2CC(C)(N)C(O)C(C)O2)Oc2ccc(cc2Cl)C1O (centres undefined) ?
Six1-Eya2 blk: 3.3; TrxR1 inh: -9.4%; TrxR1 substrate: 3.0%; CtBP-E1A inh: -5.1

How did CCN(CC)c1ccc(/C=C2/C(=O)NC(=O)N(CC3CCCO3)C2=O)cc1 (centres undefined) do in these assays?
Six1-Eya2 blk: 5.3; TrxR1 inh: inconclusive; Eya2 phos inh: 14.7%; TrxR1 substrate: -7.7%; GALK inhibitor: 3.7%; CtBP-E1A inh: 1.7

What do the screens show for `O=C1/C(=C/c2ccccc2)C[C@@]2(O)[C@H]3Cc4ccc(O)c5c4[C@@]2(CCN3CC2CC2)C1O5` (some centres undefined)?
Six1-Eya2 blk: 5.9; TrxR1 inh: 35.5µM*; Eya2 phos inh: -11.3%; TrxR1 substrate: -0.7%; CtBP-E1A inh: -10.8

Results for CNC(=O)Oc1cccc(-c2cn3cc(OC(=O)NC)ccc3n2)c1 ?
Six1-Eya2 blk: -15.2; TrxR1 inh: inconclusive; Eya2 phos inh: 1.9%; TrxR1 substrate: 54.6%; GALK inhibitor: 3.9%; CtBP-E1A inh: -6.3

What do the screens show for `O=C(CCl)c1ccc(O)c(O)c1`?
TrxR1 inh: inconclusive; TrxR1 substrate: -2.0%

Results for O=C1CCCCC1 ?
Six1-Eya2 blk: 3.3; TrxR1 inh: 50.8%; Eya2 phos inh: -6.9%; TrxR1 substrate: 14.0%; CtBP-E1A inh: -0.5

Results for C=CCN1C(=O)/C(=C/c2cc(C)n(-c3ccccn3)c2C)C(=O)NC1=S ?
Six1-Eya2 blk: -8.9; TrxR1 inh: 50.1µM*; Eya2 phos inh: -3.8%; TrxR1 substrate: -14.5%; GALK inhibitor: 0.1%; CtBP-E1A inh: 23.5

What do the screens show for `CC1=C(O)C(=O)C=C2C1=CC=C1C2(C)CCC2(C)C3CC(C)(C(=O)O)CCC3(C)CCC12C` (centres undefined)?
Six1-Eya2 blk: -7.3; TrxR1 inh: 20µM*; TrxR1 substrate: -13.7%; CtBP-E1A inh: -1.3

What do the screens show for `COC1=C(C)C(=O)c2c(c(COC(N)=O)c3n2C[C@@H]2[C@@H]3N2C)C1=O` (some centres undefined)?
TrxR1 inh: inconclusive; TrxR1 substrate: 1.6%

What do the screens show for `COc1ccc(-c2cc(=NCCCCCC(=O)O)c3cc(C)ccc3o2)cc1`?
Six1-Eya2 blk: -83.0*; TrxR1 inh: 15.8µM*!; Eya2 phos inh: -13.8%; TrxR1 substrate: inactive; GALK inhibitor: -1.2%; CtBP-E1A inh: -90.4*

How did CCc1ccc(Nc2nc3c(S(=O)(=O)c4ccc(C)cc4)nnn3c3ccsc23)cc1 do in these assays?
TrxR1 inh: 13.5%; TrxR1 substrate: 41.6%

Results for CCN(CC)c1ccc(/C=C2\C(=O)NC(=O)N(Cc3ccco3)C2=O)cc1 ?
Six1-Eya2 blk: 3.0; TrxR1 inh: 28.2µM*; Eya2 phos inh: -3.6%; TrxR1 substrate: -8.1%; GALK inhibitor: 1.6%; CtBP-E1A inh: 3.5

What do the screens show for `COc1ccc(-c2cc(=Nc3cccc(C(=O)O)c3)c3cc(C)ccc3o2)cc1`?
Six1-Eya2 blk: -1.6; TrxR1 inh: 20.7%[57.1 µM]; Eya2 phos inh: 1.9%; TrxR1 substrate: 74.3%[57.1 µM]; GALK inhibitor: 7.0%; CtBP-E1A inh: 1.6

How did O=C(O)Cn1cc(/C=C2\C(=O)NC(=O)N(Cc3ccco3)C2=O)c2ccccc21 do in these assays?
Six1-Eya2 blk: inconclusive; TrxR1 inh: 31.6µM*; Eya2 phos inh: -2.4%; TrxR1 substrate: -21.8%; GALK inhibitor: -1.1%; CtBP-E1A inh: -13.9

What do the screens show for `C[n+]1c(-c2ccccc2)c2cc(N)ccc2c2ccc(N)cc21`?
Six1-Eya2 blk: -19.6; TrxR1 inh: 39.9%; Eya2 phos inh: 8.5%; TrxR1 substrate: -1.3%; CtBP-E1A inh: inconclusive

How did Cc1nc2ccccc2c(=O)n1/N=C/c1cc(Br)cc(Br)c1O do in these assays?
Six1-Eya2 blk: -65.8*; TrxR1 inh: -18.8%; TrxR1 substrate: -12.6%; CtBP-E1A inh: -78.4*

Results for CNC(=O)Oc1ccc(-c2cn3cc(Cl)ccc3n2)cc1 ?
Six1-Eya2 blk: -18.3; TrxR1 inh: 22.4µM*; Eya2 phos inh: -2.6%; TrxR1 substrate: 39.3%; GALK inhibitor: 0.1%; CtBP-E1A inh: -23.2

Results for CN1CCC23CCCC[C@H]2C1Cc1ccc(O)cc13 (some centres undefined) ?
TrxR1 inh: -0.2%

What do the screens show for `CC1=NN(c2ccccc2)C(=O)/C1=C/c1c(O)[nH]c(=O)[nH]c1=O`?
Six1-Eya2 blk: 1.6; TrxR1 inh: -11.6%[57.1 µM]; Eya2 phos inh: -1.5%; TrxR1 substrate: -9.6%[57.1 µM]; GALK inhibitor: -1.5%; CtBP-E1A inh: -0.8

What do the screens show for `Cc1cc2c(C(C)C)c(O)c(O)c(C=O)c2c(O)c1-c1c(C)cc2c(C(C)C)c(O)c(O)c(C=O)c2c1O`?
TrxR1 inh: 39.8µM*; Eya2 phos inh: 31.6µM*!; TrxR1 substrate: inconclusive; GALK inhibitor: inconclusive

What do the screens show for `Cc1ccc(C(=O)CN2CCOCC2)cc1`?
TrxR1 inh: 15.5%; TrxR1 substrate: 10.5%
